Screens (PubChem BioAssay)
RORg inh – qHTS for inhibitors of ROR gamma transcriptional activity. Nuclear receptor ROR-gamma (Mus musculus), P51450. Potency, µM (highest dose often 53.6 µM), for the others: at the highest dose activity change, negative = inhibition, most hits filed as inhibitors. Drosophila S2 Gal4-RORgamma UAS-luciferase reporter, 20 h. AID 2551, 2010. 310,000 tested, 5.4% active; also: nearly all actives have a fitted effect of over 60% in size
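Luciferase reporter read in Schneider cells carrying Gal4-RORγ (mouse) and UAS-Photinus luciferase; cells given compound 1 h before 700 uM copper sulfate induction, then incubated 20 h at ambient temperature.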
TDP1 block – qHTS Assay for Inhibitors of Tyrosyl-DNA Phosphodiesterase (TDP1); Tyrosyl-DNA phosphodiesterase 1 (Homo sapiens), Q9NUW8; recombinant TDP1, AlphaScreen DNA substrate cleavage; Potency, µM (titrated, usually from 130 µM), for inactives: top-dose activity change, negative = inhibition, actives largely listed as inhibitors; 350,000 tested, 0.28% active; AID 485290, 2010; also: nearly all actives have a fitted effect of over 40% in size
Target sequence (Q9NUW8 whole entry, looked up): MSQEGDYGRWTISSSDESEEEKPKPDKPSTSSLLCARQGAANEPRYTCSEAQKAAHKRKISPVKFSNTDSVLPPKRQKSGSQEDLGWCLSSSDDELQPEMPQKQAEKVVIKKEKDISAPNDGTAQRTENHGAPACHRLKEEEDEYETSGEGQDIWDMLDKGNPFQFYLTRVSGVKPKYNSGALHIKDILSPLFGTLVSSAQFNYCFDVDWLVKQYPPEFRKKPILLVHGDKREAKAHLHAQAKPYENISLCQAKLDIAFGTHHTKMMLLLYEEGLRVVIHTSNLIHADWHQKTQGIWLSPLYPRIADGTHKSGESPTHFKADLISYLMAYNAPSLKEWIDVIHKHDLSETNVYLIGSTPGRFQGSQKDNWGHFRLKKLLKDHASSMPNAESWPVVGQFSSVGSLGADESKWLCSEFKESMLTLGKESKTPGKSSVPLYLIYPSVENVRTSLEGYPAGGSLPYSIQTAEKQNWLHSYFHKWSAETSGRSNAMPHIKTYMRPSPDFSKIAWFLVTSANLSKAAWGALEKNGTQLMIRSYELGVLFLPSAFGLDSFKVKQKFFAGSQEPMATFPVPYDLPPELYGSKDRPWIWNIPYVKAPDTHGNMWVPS
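Here, a 5' biotin and 3' phosphotyrosine-FITC DNA oligonucleotide reports Tdp1 activity: intact substrate bridges AlphaScreen beads, while cleavage leaves a 3' phosphate and drops signal. All incubations at room temperature.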
DT40 TDP1 no CPT – qHTS for Inhibitors of human tyrosyl-DNA phosphodiesterase 1 (TDP1): qHTS in cells in absence of CPT; 420,000 tested, 15% active; DT40 Tdp1-/- hTDP1 cells, no CPT, ATP luminescence, 48 h; Potency, µM (top dose mostly 46.2 µM), without a hit: at the top dose activity change, negative = growth inhibition, most hits filed as inhibitors; also: nearly all actives have a fitted effect of over 55% in size
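Seeded 400 DT40-hTDP1 cells/well (vehicle DMSO, no 20 nM CPT); pinned compounds; ≥48 hr at 37 °C; CellTiter-Glo luminescence as viability measure.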
VP16 counter – VP16 counterscreen qHTS for inhibitors of ROR gamma transcriptional activity; Potency, µM (highest dose often 53.6 µM), for the others: at the top dose activity, negative = inhibition, usual class: inhibitors; 310,000 tested, 3.5% active; Drosophila S2 Gal4-VP16 UAS-luciferase, luminescence, 20 h; AID 2546, 2010;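 also: Gal4-VP16 expression switched on by copper sulfate through the metallothionein promoter; nearly all actives have a fitted effect of over 50% in size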
TDP1 cell CPT – qHTS for Inhibitors of human tyrosyl-DNA phosphodiesterase 1 (TDP1): qHTS in cells in presence of CPT. chicken DT40 Tdp1-/-;hTDP1 cells + 20 nM CPT, ATP luminescence, 48 h. Potency, µM (highest dose often 46.2 µM), for inactives: at the highest dose activity change, negative = growth inhibition, actives largely listed as inhibitors. 420,000 tested, 12% active. AID 686979, 2013; also: nearly all actives have a fitted effect of over 55% in size
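Chicken DT40 Tdp1-/- cells stably complemented with human TDP1 were seeded at 400 cells/well in medium containing 20 nM camptothecin, exposed to pin-transferred compounds, and grown at 37 °C for at least 48 hr. Viability was read as ATP luminescence.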
* = called active by the depositor; u = inconclusive; x = no result shown; ! = a repeat was not active; [ ] = remark or other dose. The list is not random: actives were taken first. Their share in the collection is about 19%. Calls follow the shape of the dose curve; as a rule, active = well fitted curve in the direction sought with a large enough effect; inconclusive = small, poorly fitted or top-dose-only effect, or another doubt; inactive = no such curve, though single readings can be large; an effect the other way counts as inactive or inconclusive. % is scaled to controls: 0 for no effect and ±100 for the full control effect; potency is read from the fitted curve at half-maximal effect.

SMILES	RORg inh	TDP1 block	DT40 TDP1 no CPT	VP16 counter	TDP1 cell CPT
O=C(Nc1ccccc1)C1=C(N2CCOCC2)/C(=C/c2cccnc2)CC1	26%	-5%	-13%	-25%	-5%
CN(c1ccccc1C(=O)O)S(=O)(=O)c1ccc2[nH]c(=O)[nH]c2c1	-2%	x	-14%	-4%	1%
Cc1ccc(S(=O)(=O)CCC(=O)Nc2nccs2)cc1	5%	3%	u	-5%	-10%
CC(=O)c1ccc(NC(=O)C2CCCN(S(=O)(=O)c3ccc(Br)s3)C2)cc1 (stereo not given)	x	-5%	-6%	x	-5%
COc1cc(C)c(S(=O)(=O)NC2CC(C)(C)NC(C)(C)C2)cc1C	-5%	-3%	-13%	5%	-3%
COCCNC(=O)c1ccccc1NC(=O)c1ccccc1N(C)S(C)(=O)=O	-7%	6%	-30%	0%	22%
O=C1c2ccccc2[C@@H]2C[C@@H](O)[C@H](Nc3ccccc3)CCN12	x	1%[56.1 µM]	-11%	x	13%
Cc1ccc(NC(=O)N2CCN(C)CC2)cc1NC(=O)N1CCN(C)CC1	6%	x	4%	0%	1%
Cc1ccccc1OCC(=O)Nc1ccc2nc(SCC(=O)N3CCOCC3)sc2c1	x	1%	5.8µM*	x	u
CCN1CCN(c2ncnc3c2cnn3-c2ccccc2)CC1	22%	3%	-23%	10%	4%
COc1ccc(CC(=O)c2ccc(OC3OC(CO)C(O)C(O)C3O)cc2O)cc1 (stereo not given)	1%	x	14%	-18%	5%
Cc1cc(C)c2sc(NC(=O)c3ccc(N4C(=O)CCC4=O)cc3)nc2c1	0.11µM*	8%	u	u	-21%
CCOC(=O)c1cc(C(=O)OCC)c2cccc(C)n2c1=O	16%	-3%	13µM*	-1%	7.3µM*
COc1cc(/C=C2\SC(=O)N(CC(=O)Nc3ccccc3F)C2=O)cc(Cl)c1O	u	x	13µM*	-12%	18µM*
O=C(Nc1ccccc1)Nc1ccncc1	14%	6%	21µM*	3%	u
COc1cc(-c2nc3ccccn3c2NCC2CCCO2)ccc1O (stereo not given)	14µM*	1%	u	22%	u
CCOC(=O)c1csc(NC(=O)CCS(=O)(=O)c2ccc(Cl)cc2)n1	x	x	18µM*	x	u
COCCNCCCCOc1ccc(Br)cc1C	-7%	-6%	23µM*	-11%	u
O=C(O)CC1S/C(=N/N=C/c2ccccn2)NC1=O (stereo not given)	-1%	7%	-11%	1%	-8%
CSc1ccccc1OCc1cc(C(=O)N2CCCC(C)C2)no1 (stereo not given)	3%	-17%	u	u	-7%
O=S(=O)(c1cccc(-c2nnc(SCc3nc4ccccc4s3)o2)c1)N1CCOCC1	3%	6%	u	7%	18µM*
Cc1n(CC(O)COC2CCCCC2)c2ccccc2[n+]1C (stereo not given)	17%	3%[56.1 µM]	13µM*	-5%	u
CCCCNC(=O)c1cnn2c(C)c(Cc3c(F)cccc3Cl)c(C)nc12	x	0%	3.7µM*	x	7.3µM*
COc1ccc(C(=O)NN(C)c2nc(-c3ccccc3)nnc2C(F)(F)F)cc1	-10%	-8%	16µM*	-13%	u
CCOC(=O)c1ccc(NC(=O)Nc2cccc(OCc3cc(=O)n4ccc(C)cc4n3)c2)cc1	x	5%	u	x	-27%
SMILES	RORg inh	TDP1 block	DT40 TDP1 no CPT	VP16 counter	TDP1 cell CPT
O=C(c1cc2cc(F)ccc2[nH]1)N1CCCC(Nc2ccc(F)cc2)C1 (stereo not given)	u	0%	u	-5%	15µM*
O=C(OCC#CCSc1nnc(-c2cccc3ccccc23)o1)c1sc(Cl)c(Cl)c1Cl	x	-2%	x	x	x
CCOC(=O)c1sc2ncn(C(CC)C(=O)OCC)c(=O)c2c1C (stereo not given)	22%	0%	-18%	0%	-27%
CCOC(=O)c1ccc(Nc2ccc(-c3ccc(OC)c(OC)c3)nn2)cc1	-19%	0%	4.6µM*	u	u
Cc1sc2nc3ccc(N4CCCCC4)nn3c(=O)c2c1C	-39%	-2%	u	-8%	u
COCCNc1nnc(SC(C)C(=O)Nc2c(C)n(C)n(-c3ccccc3)c2=O)s1 (stereo not given)	-14%	0%	-21%	1%	5%
CCN1CNC(=S)N(CCc2ccccc2)C1	8.9µM*	1%	8%	13µM*	1%
COc1ccc(C(=O)N(CCc2ccccc2)Cc2ccccc2)c(OC)n1	14%	x	u	-1%	u
C/C(=N\NC(=O)c1cc(C)[nH]n1)c1cccs1	13µM*	-5%	-24%	10µM*	0%
C[c-]1[c-](C)[c-](C)[c-](C)[c-]1C.[Fe].c1cc2nccc(N3CCCC3)[c-]2c1 (stereo not given)	-3%	7.9µM*!	6.5µM*	-7%	8.2µM*!
CCOC(=O)c1cnc2cc(F)c(F)cc2c1Nc1ccccc1O	x	6%	x	x	x
O=C(CCl)N(c1ccccc1)C1CCS(=O)(=O)C1 (stereo not given)	18µM*	3%	8.2µM*	u	8.2µM*
COc1cc(/C=N/NC(=O)c2cccs2)ccc1OCc1ccccc1	u	4%	-3%	-8%	2%
